ERAP1 inh: ERAP1 (human) enzyme inhibition; Q9NZ08; recombinant ERAP1, Leu-AMC fluorescence, 60 min; inhibition, % at 10.7 µM; 340,000 tested, 0.15% active; AID 652197;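 active = mean replicate inhibition of at least 30%, or all replicates individually reaching that 30% level; inactive = mean below 30% and not every replicate reaching it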;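 also: 0% = neutral control wells and 100% = L-leucinethiol positive control wells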
ERp5 block: ERp5 (human) disulfide isomerase inhibition; ERp5 insulin aggregation, absorbance 650 nm, 90 min; Q15084; inhibition, % at 9.99 µM; 350,000 tested, 0.05% active; AID 651711;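 active = mean replicate inhibition above about 25%, with every replicate also reaching it, limit read from the data, passing the limit was not always enough; inconclusive = only one of those two criteria met; inactive = neither criterion met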
Target sequence (Q15084 whole entry, looked up): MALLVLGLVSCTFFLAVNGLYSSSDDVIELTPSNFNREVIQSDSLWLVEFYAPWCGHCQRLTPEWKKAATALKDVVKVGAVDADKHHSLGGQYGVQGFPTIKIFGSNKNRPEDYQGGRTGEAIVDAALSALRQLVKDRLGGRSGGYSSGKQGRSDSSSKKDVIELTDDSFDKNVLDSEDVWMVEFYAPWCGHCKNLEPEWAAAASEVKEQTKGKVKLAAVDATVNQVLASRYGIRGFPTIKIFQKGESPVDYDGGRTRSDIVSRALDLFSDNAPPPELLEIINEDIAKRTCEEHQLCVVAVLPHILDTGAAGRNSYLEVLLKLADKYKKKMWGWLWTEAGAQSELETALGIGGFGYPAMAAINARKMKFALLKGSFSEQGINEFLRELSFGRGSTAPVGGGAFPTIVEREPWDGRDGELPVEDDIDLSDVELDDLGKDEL
DENV2 CPE rescue: inhibitors of DENV2 cytopathic effect; AID 651640; 350,000 tested, 1.7% active; DENV2-infected cells, cytopathic effect rescue, plate reader; CPE inhibition, % at 9.99 µM; in the data active = CPE inhibition above about 20%, passing the limit was not always enough; inconclusive = no clear call, values can overlap the other calls; tested in BHK-21 cells;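 also: 0% = median of neutral control wells and 100% = median of positive control wells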
PDI turbidity: inhibitors of human protein disulfide isomerase. PDI insulin aggregation turbidity, A650, 90 min. inhibition, % at 10 µM. P07237. 350,000 tested, 0.052% active;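 active = mean inhibition across replicates of 30% or more, whatever share of single replicates reach that level; inconclusive = mean inhibition below 30% while every single replicate reaches 30%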
AF4-AF9 inh: MLL-AF4/AF9 protein interaction inhibition; P42568; AlphaScreen, biotin-AF4 peptide binding to FLAG-AF9; inhibition, % at 10 µM; 350,000 tested, 0.47% active;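 active = every replicate reaching a set inhibition limit, whatever the replicate mean, cut at about 25% in these data; inconclusive = mean inhibition reaches that limit but some replicates miss it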;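 also: 0% = plate neutral control median and 100% = total signal loss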
Numbers without * were called inactive; ? = inconclusive; . = no result shown. An excerpt weighted towards active compounds, which were near 1.8% of everything screened.

SMILES	ERAP1 inh	ERp5 block	DENV2 CPE rescue	PDI turbidity	AF4-AF9 inh
COc1ccc(NC(=S)NC(=O)/C=C/c2cccs2)cc1	2.9	8.1	18.1	0.0	-1.5
CC(C)(C)c1ccc(C(=O)Nc2ccc3c(c2)C(=O)NC3=O)cc1	-0.6	-0.9	58.1*	-9.2	-5.6
C[C@@H]1CN([C@@H](C)CO)C(=O)c2cc(NS(C)(=O)=O)ccc2O[C@@H](C)CCCCO[C@@H]1CN(C)S(=O)(=O)c1ccc(Cl)cc1	-0.8	3.4	20.3*	.	-1.4
Cc1cc(C)n(/N=C/c2ccccc2O)c(=O)c1	-1.8	1.0	4.9	-0.6	0.8
CCC(=O)N(C)C[C@@H]1Oc2cc(C#CC(C)C)ccc2S(=O)(=O)N([C@@H](C)CO)C[C@@H]1C	1.0	-5.1	2.8	.	0.0
CO[C@@H]1CN(C)C(=O)c2cc(NC(=O)C3CCC3)ccc2OC[C@@H](C)N(Cc2ccncc2)C[C@@H]1C	4.5	7.4	41.2*	.	-3.0
CC(C)C[C@@H]1NC(=O)[C@H]2C[C@@H](C(=O)NCCCCCNC(=O)CS)[C@@H](c3cccc(OCCO)c3)N2C1=O	-0.2	-1.4	21.1*	.	-3.0
C[C@H](CO)N1C[C@H](C)[C@H](CN(C)S(C)(=O)=O)Oc2ccc(NC(=O)CCCN(C)C)cc2CC1=O	2.2	1.5	-5.7	.	-0.8
COCC(=O)N1CC2(C1)[C@H](c1ccc(-c3ccccc3)cc1)[C@@H](CO)N2C(=O)COC	1.2	-1.3	-5.9	.	-0.3
Cc1ccc(S(=O)(=O)N2CC[C@@H]3[C@H](CO)Nc4ccc(-c5ccccc5F)cc4[C@@H]32)cc1	0.8	1.9	147.2*	.	-8.4
COc1ccc2c3c([nH]c2c1)[C@@H](CO)N(C(=O)CC1CC1)CC31CN(Cc2cccnc2)C1	-4.0	5.0	2.9	.	11.0
OC[C@H]1[C@@H](c2ccc(C#Cc3ccccc3)cc2)[C@@H]2CN(CC3CCOCC3)CCCCN12	1.1	18.5	-4.7	.	16.5
O=C(NCC(=O)N1CCCC(C(F)(F)F)C1)c1cccs1 (configuration not stated)	1.4	4.5	-1.5	2.0	32.5*
CCN(Cc1ccc(OC)c(COC)c1)CC1CCCN(CCc2cccc(OC)c2)C1 (configuration not stated)	0.1	1.7	25.2*	1.3	2.2
COc1ccc(CN(C)C[C@H]2OCCCC[C@H](C)Oc3ccc(NC(=O)Nc4cccc5ccccc45)cc3C(=O)N([C@@H](C)CO)C[C@@H]2C)cc1	-2.8	0.5	-18.1	.	5.4
COc1ccc(-c2ccccc2)cc1NC(=O)[C@@H]1O[C@H](CO)[C@H](O)[C@H](O)[C@H]1O	0.5	-0.4	32.0*	-0.6	1.6
Clc1cccc(Cc2c(-c3cccc(Br)c3)nc3ccc(Cl)cn23)c1	-2.7	-1.8	-1.8	.	-1.0
O=C(C[C@H]1CC[C@H]2[C@@H](COC[C@@H](O)CN2Cc2cc(F)ccc2F)O1)NCc1ccccc1	0.2	0.7	16.4	.	-2.3
C[C@H](CO)N1C[C@H](C)[C@H](CN(C)C(=O)Nc2ccc3c(c2)OCO3)Oc2ccc(NC(=O)CCC(F)(F)F)cc2CC1=O	-4.4	1.9	-10.9	.	0.2
Cc1noc(C)c1NC(=O)Nc1cccc2c1O[C@H](CN(C)Cc1ccc(C(=O)O)cc1)[C@H](C)CN([C@@H](C)CO)C2=O	-9.9	-3.2	26.3*	.	-0.5
C[C@@H]1CCCCO[C@H](CN(C)Cc2ccc(Cl)c(Cl)c2)[C@@H](C)CN([C@@H](C)CO)C(=O)c2cc(N(C)C)ccc2O1	3.9	9.1	14.9	.	60.8*
COC(=O)C[C@H]1C[C@H]2c3cc(NS(C)(=O)=O)ccc3O[C@H]2[C@H](CO)O1	0.7	8.8	0.2	.	-1.7
CC(=O)NC[C@H]1[C@H](c2ccc(-c3ccccc3F)cc2)[C@@H](CO)N1C(=O)C1CC1	-1.1	3.0	81.3*	.	-0.3
CCN(C(=O)COC(=O)c1cccnc1SC)C1CCS(=O)(=O)C1 (configuration not stated)	1.1	3.5	.	-1.4	.
Cc1ccc2ccc(C(Nc3ccccc3)c3ccc(C(C)C)cc3)c(O)c2n1 (configuration not stated)	-4.8	1.8	-4.7	.	.
SMILES	ERAP1 inh	ERp5 block	DENV2 CPE rescue	PDI turbidity	AF4-AF9 inh
O=C(NC1CC1)c1cccc(NC(=O)c2cc(S(=O)(=O)N3CCOCC3)ccc2Cl)c1	1.4	3.0	93.8*	1.0	3.3
Cc1sc(NC(=O)CCl)c(C(=O)c2ccccc2)c1C	.	.	.	71.6*	.
CN(Cc1cccc([N+](=O)[O-])c1)Cc1cccc2ccccc12	-0.3	-0.9	5.4	-2.3	11.7
COc1cc(C(=S)N2CCOCC2)ccc1OC(=O)c1ccccc1	-1.5	1.9	3.0	-0.6	2.2
O=C(Nc1ccc2oc(=O)ccc2c1)c1ccc(-c2ccc(Cl)cc2)o1	.	.	.	-1.5	.
CC(C)NC(=O)N(C)C[C@H]1Oc2c(cccc2N(C)C)C(=O)N([C@@H](C)CO)C[C@H]1C	5.2	1.2	21.8*	.	-1.9
O=C(/C=C/c1ccc(Cl)cc1Cl)NC(=S)Nc1ccccn1	.	.	.	1.0	.
O=C(C[C@H]1CC[C@H](NS(=O)(=O)c2ccc(F)cc2)[C@H](CO)O1)NCc1ccncn1	1.2	-2.7	23.4*	.	-0.7
Cc1cccc(-c2ccc([C@@H]3[C@@H](CO)N4CCCCN(S(=O)(=O)c5ccccc5C)C[C@@H]34)cc2)c1	3.7	0.9	0.9	.	-0.3
COc1ccc(C(=O)COC(=O)CCCN=C2NS(=O)(=O)c3ccccc32)c(OC)c1	0.7	-8.4	35.8*	6.9	-15.0
COc1ccc2c3c([nH]c2c1)[C@@H](CO)N(C(=O)C1CCOCC1)CC31CCN(C(=O)NC(C)C)CC1	1.7	-2.1	5.5	.	-1.3
C[C@@H]1CCCCO[C@H](CN(C)S(=O)(=O)c2ccc(F)cc2)[C@@H](C)CN([C@H](C)CO)C(=O)c2cc(NC(=O)CCCN(C)C)ccc2O1	1.3	-0.4	34.3*	.	3.0
CC(C)NC(=O)N(C)C[C@H]1OCCCC[C@@H](C)Oc2ccc(NS(=O)(=O)c3ccc(F)cc3)cc2C(=O)N([C@H](C)CO)C[C@H]1C	1.4	1.0	5.6	.	-0.4
Cc1noc(C)c1S(=O)(=O)N(C)C[C@@H]1Oc2ccc(NC(=O)CCCCCC(=O)Nc3ccccc3N)cc2CC(=O)N([C@@H](C)CO)C[C@H]1C	-2.4	-2.3	-4.8	.	-1.2

Screens: PubChem, Broad Institute
